Results from PubChem BioAssay AID1159580 (chemical genetic matrix, 2015).
Where “and” joins values, the source holds several entries; their conditions need not be identical. Identical values can stand only once. Out of some 5,500 compounds screened, about 2,000 (36%) were called active. Roughly 18% stayed inconclusive and do not appear here. No stated cut-off is given here; in the data, active means normalized growth mostly below about 0.91 (no sharp cut-off); inconclusive means no clear call, values can overlap the other calls; inactive means mostly above about 0.92. This is one part of the list.

Assay: chemical genetic growth profiling, strain panel (AID 1159580);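 further: tested at 20 µM; growth read once vehicle control cultures reached saturation at 30 °C; 1 = growth at the plate median or of vehicle wells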
Conditions: S. cerevisiae deletion strains, growth OD

Measured: normalized growth

CC(C)=CCc1c2c(c3occ(-c4ccc(O)c(O)c4)c(=O)c3c1O)C=CC(C)(C)O2
0.145 (active) and 0.912 (inactive): locus YJL095W, strain BCK1, stronger effect = lower value
active: locus YBR021W, strain FUR4, stronger effect = lower value 0.518 | locus YBR229C, strain ROT2, stronger effect = lower value 0.548 | locus YBR231C, strain swc5, stronger effect = lower value 0.895 | locus YCL029C, strain bik1, stronger effect = lower value 0.616 | locus YDL035C, strain GPR1, stronger effect = lower value 0.238 | locus YDL074C, strain BRE1, stronger effect = lower value 0.313 | locus YDL101C, strain DUN1, stronger effect = lower value 0.256 | locus YDL134C, strain PPH21, stronger effect = lower value 0.235 | locus YDL192W, strain arf1, stronger effect = lower value 0.66 | locus YDR069C, strain doa4, stronger effect = lower value 0.845 | locus YDR101C, strain arx1, stronger effect = lower value 0.747 | locus YDR162C, strain NBP2, stronger effect = lower value 0.155 | locus YDR318W, strain mcm21, stronger effect = lower value 0.721 | locus YDR388W, stronger effect = lower value 0.776 | locus YDR502C, strain sam2, stronger effect = lower value 0.674 | locus YEL061C, strain CIN8, stronger effect = lower value 0.406 | locus YER015W, strain faa2, stronger effect = lower value 0.909 | locus YER155C, strain BEM2, stronger effect = lower value 0.544 | locus YER167W, strain BCK2, stronger effect = lower value 0.545 | locus YGL086W, strain mad1, stronger effect = lower value 0.67 | locus YGL173C, strain kem1, stronger effect = lower value 0.887 | locus YGL248W, strain PDE1, stronger effect = lower value 0.257 | locus YGR078C, strain PAC10, stronger effect = lower value 0.457 | locus YGR135W, strain pre9, stronger effect = lower value 0.586 | locus YGR252W, strain gcn5, stronger effect = lower value 0.557 | locus YHR079C, strain IRE1 (second series), stronger effect = lower value 0.722 | locus YHR094C, strain hxt1, stronger effect = lower value 0.888 | locus YHR129C, strain ARP1, stronger effect = lower value 0.457 | locus YHR200W, strain rpn10, stronger effect = lower value 0.724 | locus YIL066C, strain RNR3, stronger effect = lower value 0.227 | locus YIL073C, strain SPO22, stronger effect = lower value 0.137 | locus YIR030C, strain dcg1, stronger effect = lower value 0.811 | locus YJL134W, strain LCB3, stronger effect = lower value 0.677 | locus YJL164C, strain tpk1, stronger effect = lower value 0.91 | locus YJL168C, strain set2, stronger effect = lower value 0.916 | locus YJL187C, strain SWE1 (second series), stronger effect = lower value 0.161 | locus YJR043C, strain POL32, stronger effect = lower value 0.255 | locus YJR075W, strain HOC1, stronger effect = lower value 0.468
0.197 (active) and 0.903 (inactive): locus YHR030C, strain SLT2, stronger effect = lower value
inactive: locus YAL021C, strain ccr4, stronger effect = lower value 0.95 | locus YAL026C, strain drs2, stronger effect = lower value 0.945 | locus YAL030W, strain snc1, stronger effect = lower value 0.961 | locus YBL061C, strain skt5, stronger effect = lower value 0.949 | locus YBR009C, strain hhf1, stronger effect = lower value 0.931 | locus YBR023C, strain chs3, stronger effect = lower value 0.937 | locus YBR171W, strain sec66, stronger effect = lower value 0.98 | locus YBR279W, strain paf1, stronger effect = lower value 0.956 | locus YCL011C, strain gbp2, stronger effect = lower value 0.944 | locus YCL016C, strain dcc1, stronger effect = lower value 0.961 | locus YCL069W, strain vba3, stronger effect = lower value 0.992 | locus YCR088W, strain abp1, stronger effect = lower value 0.997 | locus YDL005C, strain med2, stronger effect = lower value 0.988 | locus YDL040C, strain nat1, stronger effect = lower value 1 | locus YDL185W, strain tfp1, stronger effect = lower value 0.966 | locus YDR001C, strain nth1, stronger effect = lower value 1 | locus YDR137W, strain rgp1, stronger effect = lower value 1 | locus YDR159W, strain sac3, stronger effect = lower value 0.959 | locus YDR195W, strain ref2 1.01 | locus YDR297W, strain sur2, stronger effect = lower value 0.924 | locus YDR334W, strain swr1, stronger effect = lower value 0.969 | locus YDR335W, strain msn5, stronger effect = lower value 0.953 | locus YDR392W, strain spt3, stronger effect = lower value 0.782 | locus YEL003W, strain gim4, stronger effect = lower value 0.932 | locus YEL037C, strain rad23, stronger effect = lower value 0.977 | locus YEL061C, strain CIN8 (second series), stronger effect = lower value 0.999 | locus YER016W, strain bim1, stronger effect = lower value 0.989 | locus YER110C, stronger effect = lower value 0.981 | locus YER111C, strain swi4, stronger effect = lower value 0.939 | locus YER155C, strain BEM2 (second series), stronger effect = lower value 0.909 | locus YFR010W, strain ubp6, stronger effect = lower value 0.946 | locus YGL078C, strain dbp3, stronger effect = lower value 0.93 | locus YGL167C, strain pmr1, stronger effect = lower value 0.986 | locus YGL227W, strain vid30, stronger effect = lower value 1 | locus YGL240W, strain doc1, stronger effect = lower value 0.994 | locus YGL253W, strain hxk2, stronger effect = lower value 0.937 | locus YHR013C, strain ard1, stronger effect = lower value 0.947 | locus YHR027C, strain rpn1, stronger effect = lower value 0.932 | locus YHR079C, strain IRE1, stronger effect = lower value 0.926 | locus YHR142W, strain chs7, stronger effect = lower value 0.948 | locus YIL125W, strain kgd1, stronger effect = lower value 0.933 | locus YJL092W, strain hpr5, stronger effect = lower value 0.983 | locus YJL095W, strain BCK1 (second series), stronger effect = lower value 0.961 | locus YJL115W, strain asf1, stronger effect = lower value 0.999 | locus YJL129C, strain trk1, stronger effect = lower value 1 | locus YJL154C, strain vps35, stronger effect = lower value 1 | locus YJL166W, strain qcr8, stronger effect = lower value 0.919 | locus YJR066W, strain TOR1, stronger effect = lower value 0.885
